Several values for one entry are separate records, joined by “and”; a condition that tells them apart may be missing. Equal entries are not always repeated. The campaign covered roughly 5,500 compounds. About 2,000 (36%) were called active. Roughly 18% stayed inconclusive and do not appear here. Cut-off read from the data, not from the text of the source: active = normalized growth mostly below about 0.91 (no sharp cut-off); inconclusive = no clear call, values can overlap the other calls; inactive = mostly above about 0.92. This is one part of the list.
Experiment: chemical genetic growth profiling, strain panel (AID 1159580);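 note: tested at 20 µM; growth read once vehicle control cultures reached saturation at 30 °C; 1 = growth at the plate median or of vehicle wells; lower values mean less growth of the strain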
Conditions: growth OD

Measured: normalized growth

COc1ccccc1N1CCN(CCCNc2cc(=O)n(C)c(=O)n2C)CC1
inactive: S. cerevisiae deletion strains, locus YJR043C, strain POL32, active compounds read low 1.01 | S. cerevisiae deletion strains, locus YJR075W, strain HOC1, active compounds read low 0.991 | S. cerevisiae deletion strains, locus YKL009W, strain mrt4, active compounds read low 0.976 | S. cerevisiae deletion strains, locus YKL068W, active compounds read low 0.978 | S. cerevisiae deletion strains, locus YKL085W, strain MDH1 (second series), active compounds read low 0.985 | S. cerevisiae deletion strains, locus YKL085W, strain MDH1, active compounds read low 0.985 | S. cerevisiae deletion strains, locus YKL160W, strain elf1, active compounds read low 0.995 | S. cerevisiae deletion strains, locus YKL190W, strain CNB1, active compounds read low 0.986 | S. cerevisiae deletion strains, locus YKR001C, strain vps1, active compounds read low 0.982 | S. cerevisiae deletion strains, locus YKR026C, strain gcn3, active compounds read low 1.02 | S. cerevisiae deletion strains, locus YKR091W, strain srl3, active compounds read low 1.01 | S. cerevisiae deletion strains, locus YLL001W, strain dnm1, active compounds read low 1.02 | S. cerevisiae deletion strains, locus YLL026W, active compounds read low 1.01 | S. cerevisiae deletion strains, locus YLL041C, strain sdh2, active compounds read low 1.01 | S. cerevisiae deletion strains, locus YLR027C, strain aat2, active compounds read low 1.01 | S. cerevisiae deletion strains, locus YLR039C, strain RIC1, active compounds read low 0.937 | S. cerevisiae deletion strains, locus YLR058C, strain SHM2, active compounds read low 0.974 | S. cerevisiae deletion strains, locus YLR102C, strain apc9, active compounds read low 0.988 | S. cerevisiae deletion strains, locus YLR221C, strain rsa3, active compounds read low 1.01 | S. cerevisiae deletion strains, locus YLR258W, strain gsy2, active compounds read low 1.02 | S. cerevisiae deletion strains, locus YLR262C, strain YPT6 (second series), active compounds read low 1.03 | S. cerevisiae deletion strains, locus YLR262C, strain YPT6, active compounds read low 0.857 | S. cerevisiae deletion strains, locus YLR268W, strain sec22, active compounds read low 0.982 | S. cerevisiae deletion strains, locus YLR320W, strain mms22, active compounds read low 1.02 | S. cerevisiae deletion strains, locus YLR330W, strain CHS5, active compounds read low 0.982 | S. cerevisiae deletion strains, locus YLR342W, strain FKS1 (second series), active compounds read low 1.03 | S. cerevisiae deletion strains, locus YLR342W, strain FKS1, active compounds read low 1.01 | S. cerevisiae deletion strains, locus YLR357W, strain rsc2, active compounds read low 1.03 | S. cerevisiae deletion strains, locus YLR370C, strain arc18, active compounds read low 1.03 | S. cerevisiae deletion strains, locus YLR371W, strain rom2, active compounds read low 1 | S. cerevisiae deletion strains, locus YLR384C, strain iki3, active compounds read low 1.02 | S. cerevisiae deletion strains, locus YLR418C, strain cdc73, active compounds read low 0.97 | S. cerevisiae deletion strains, locus YML016C, strain PPZ1, active compounds read low 0.983 | S. cerevisiae deletion strains, locus YML032C, strain rad52, active compounds read low 1.01 | S. cerevisiae deletion strains, locus YML120C, strain ndi1, active compounds read low 1 | S. cerevisiae deletion strains, locus YML124C, strain tub3, active compounds read low 0.997 | S. cerevisiae deletion strains, locus YMR058W, strain fet3, active compounds read low 1.01 | S. cerevisiae deletion strains, locus YMR078C, strain ctf18, active compounds read low 0.981 | S. cerevisiae deletion strains, locus YMR125W, strain sto1, active compounds read low 1.01 | S. cerevisiae deletion strains, locus YMR129W, active compounds read low 1.02 | S. cerevisiae deletion strains, locus YMR205C, strain PFK2, active compounds read low 1.01 | S. cerevisiae deletion strains, locus YMR223W, strain ubp8, active compounds read low 1 | S. cerevisiae deletion strains, locus YMR231W, strain pep5, active compounds read low 1.02 | S. cerevisiae deletion strains, locus YMR263W, strain SAP30, active compounds read low 0.975 | S. cerevisiae deletion strains, locus YMR307W, strain GAS1, active compounds read low 0.969 and 1.01 | S. cerevisiae deletion strains, locus YNL067W, strain RPL9B, active compounds read low 0.977 | S. cerevisiae deletion strains, locus YNL071W, strain lat1, active compounds read low 1.02 | S. cerevisiae deletion strains, locus YNL128W, strain TEP1, active compounds read low 0.983 and 1.01 | S. cerevisiae deletion strains, locus YNL153C, strain GIM3, active compounds read low 0.977 | S. cerevisiae deletion strains, locus YNL175C, strain NOP13, active compounds read low 1 | S. cerevisiae deletion strains, locus YNL197C, strain WHI3, active compounds read low 1 | S. cerevisiae deletion strains, locus YNL209W, strain ssb2, active compounds read low 1.01 | S. cerevisiae deletion strains, locus YNL224C, strain SQS1, active compounds read low 1 | S. cerevisiae deletion strains, locus YNL233W, strain BNI4, active compounds read low 0.986 | S. cerevisiae deletion strains, locus YNL248C, strain rpa49, active compounds read low 1 | S. cerevisiae deletion strains, locus YNL250W, strain rad50, active compounds read low 0.983 | S. cerevisiae deletion strains, locus YNL271C, strain bni1, active compounds read low 0.992 | S. cerevisiae deletion strains, locus YNL298W, strain CLA4, active compounds read low 0.982 | S. cerevisiae deletion strains, locus YNL307C, strain MCK1, active compounds read low 1.01 | S. cerevisiae deletion strains, locus YNL322C, strain KRE1 (second series), active compounds read low 1.01 | S. cerevisiae deletion strains, locus YNL322C, strain KRE1, active compounds read low 0.977 and 1.02 | S. cerevisiae deletion strains, locus YNR049C, strain mso1, active compounds read low 1.02 | S. cerevisiae deletion strains, locus YNR052C, strain pop2, active compounds read low 0.997 | S. cerevisiae deletion strains, locus YOL006C, strain TOP1, active compounds read low 0.959 | S. cerevisiae deletion strains, locus YOL012C, strain htz1 0.738 | S. cerevisiae deletion strains, locus YOL147C, strain pex11, active compounds read low 0.992 | S. cerevisiae deletion strains, locus YOR001W, strain rrp6, active compounds read low 1.02 | S. cerevisiae deletion strains, locus YOR061W, strain CKA2, active compounds read low 0.963 | S. cerevisiae deletion strains, locus YOR069W, strain VPS5, active compounds read low 0.995 | S. cerevisiae deletion strains, locus YOR070C, strain gyp1, active compounds read low 1.01 | S. cerevisiae deletion strains, locus YOR080W, strain dia2, active compounds read low 1.01 | S. cerevisiae deletion strains, locus YOR083W, strain WHI5 (second series), active compounds read low 0.992 | S. cerevisiae deletion strains, locus YOR083W, strain WHI5, active compounds read low 0.989 | S. cerevisiae deletion strains, locus YOR106W, strain vam3, active compounds read low 1.01 | S. cerevisiae deletion strains, locus YOR136W, strain idh2, active compounds read low 0.997 | S. cerevisiae deletion strains, locus YOR144C, strain elg1, active compounds read low 0.996 | S. cerevisiae deletion strains, locus YOR184W, strain ser1, active compounds read low 1 | S. cerevisiae deletion strains, locus YOR265W, strain rbl2, active compounds read low 1.01 | S. cerevisiae deletion strains, locus YOR270C, strain vph1, active compounds read low 1.03 | S. cerevisiae deletion strains, locus YOR290C, strain snf2, active compounds read low 1 | S. cerevisiae deletion strains, locus YOR316C, strain cot1, active compounds read low 0.988 | S. cerevisiae deletion strains, locus YPL051W, strain arl3, active compounds read low 1.01 | S. cerevisiae deletion strains, locus YPL055C, strain LGE1, active compounds read low 0.965 | S. cerevisiae deletion strains, locus YPL078C, strain atp4, active compounds read low 1.03 | S. cerevisiae deletion strains, locus YPL106C, strain sse1, active compounds read low 1.01 | S. cerevisiae deletion strains, locus YPL240C, strain hsp82, active compounds read low 1.03 | S. cerevisiae deletion strains, locus YPL241C, strain CIN2, active compounds read low 1 and 0.997 | S. cerevisiae deletion strains, locus YPR119W, strain clb2, active compounds read low 0.999 | S. cerevisiae deletion strains, locus YPR141C, strain kar3, active compounds read low 0.967 | S. cerevisiae deletion strains, locus YPR163C, strain tif3, active compounds read low 1 | S. cerevisiae deletion strains, locus YPR167C, strain met16, active compounds read low 0.984 | S. cerevisiae deletion strains, strain wtn01, active compounds read low 0.991 | S. cerevisiae strains, strain wild type, active compounds read low 0.997
